Test results taken from PubChem BioAssay (NCI).
Compounds without any hit were thinned out: in the full panel of roughly 83,000, 20% have a hit.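 Single-concentration screen, 48 h exposure, 96-well plates. Endpoint: percent growth. Below 10 = active.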 Active and inactive are the calls of the source.

Experiments:
Assay in all cases: NCI-60 one-dose screen, 48 h (100 = growth as untreated, 0 = no growth, -100 = all killed)
Details in all cases: 10 µM unless noted
DU-145 prostate = test system: DU-145 prostate
K-562 leukemia = test system: K-562 leukemia
MALME-3M melanoma = test system: MALME-3M melanoma
MDA-MB-231 breast = test system: MDA-MB-231 breast
RXF 393 renal = test system: RXF 393 renal
SF-268 CNS = test system: SF-268 CNS
SF-295 CNS = test system: SF-295 CNS
SF-539 CNS = test system: SF-539 CNS
UACC-257 melanoma = test system: UACC-257 melanoma
M14 melanoma = test system: M14 melanoma
HCT-15 colon = test system: HCT-15 colon
HT29 colon = test system: HT29 colon
SNB-75 CNS = test system: SNB-75 CNS
U251 CNS = test system: U251 CNS
PC-3 prostate = test system: PC-3 prostate
SK-MEL-5 melanoma = test system: SK-MEL-5 melanoma
UACC-62 melanoma = test system: UACC-62 melanoma
LOX IMVI melanoma = test system: LOX IMVI melanoma
SK-MEL-28 melanoma = test system: SK-MEL-28 melanoma

Measured: growth

O=C(Nc1ccccc1-c1nc2ccccc2c(=O)[nH]1)c1cc2ccccc2[nH]1
inactive: DU-145 prostate 102% | K-562 leukemia 94.1% | MALME-3M melanoma 107% | MDA-MB-231 breast 79.7% | RXF 393 renal 98.4% | SF-268 CNS 91.9% | SF-295 CNS 91.3% | SF-539 CNS 89.5% | UACC-257 melanoma 83.4% | M14 melanoma 91.7% | HCT-15 colon 98.6% | HT29 colon 91.6% | SNB-75 CNS 63% | U251 CNS 92.3% | PC-3 prostate 78.3% | SK-MEL-5 melanoma 81.2% | UACC-62 melanoma 84.9% | LOX IMVI melanoma 88% | SK-MEL-28 melanoma 99.9%

N=c1sc(Cc2ccc(Cl)cc2)cn1CC(=O)c1ccc(F)cc1
active: UACC-62 melanoma 9.38%
inactive: DU-145 prostate 78.3% | K-562 leukemia 25.6% | MALME-3M melanoma 87.4% | MDA-MB-231 breast 79.7% | RXF 393 renal 82.3% | SF-268 CNS 81.8% | SF-295 CNS 64.7% | SF-539 CNS 85.5% | UACC-257 melanoma 77.5% | M14 melanoma 43.1% | HCT-15 colon 50.4% | HT29 colon 70.6% | SNB-75 CNS 90.3% | U251 CNS 79.4% | PC-3 prostate 75.5% | SK-MEL-5 melanoma 62.7% | LOX IMVI melanoma 33.2% | SK-MEL-28 melanoma 87.6%

Cc1cc(C(=O)c2ccccc2)c(C)c2c1[nH]c1ccc(Cl)cc12
inactive: K-562 leukemia 11.9% | MALME-3M melanoma 33.7% | MDA-MB-231 breast 30.6% | RXF 393 renal 18.9% | SF-268 CNS 22.8% | UACC-257 melanoma 66.1% | M14 melanoma 19.6% | U251 CNS 20.8% | PC-3 prostate 23.8% | UACC-62 melanoma 54.9% | LOX IMVI melanoma 10.2% | SK-MEL-28 melanoma 59.1%
active: DU-145 prostate 1.86% | SF-295 CNS 6.92% | SF-539 CNS -14.9% | HCT-15 colon 7.78% | HT29 colon 5.31% | SNB-75 CNS -10.1% | SK-MEL-5 melanoma 2.39%

COc1ccc(NC(=O)CSc2nc(C)c(C(C)=O)n2-c2ccc([N+](=O)[O-])cc2)cc1
inactive: DU-145 prostate 113% | K-562 leukemia 96.6% | MALME-3M melanoma 91.3% | MDA-MB-231 breast 80.3% | RXF 393 renal 84.9% | SF-268 CNS 108% | SF-295 CNS 89% | SF-539 CNS 102% | UACC-257 melanoma 98.4% | M14 melanoma 94.9% | HCT-15 colon 85.7% | HT29 colon 90.8% | SNB-75 CNS 90% | U251 CNS 93.8% | PC-3 prostate 85.3% | SK-MEL-5 melanoma 91.5% | UACC-62 melanoma 73.1% | LOX IMVI melanoma 89.7% | SK-MEL-28 melanoma 89.8%

O=c1cc(C2NNC(=S)N2)c2ccc3ccccc3c2o1 (configuration not stated)
inactive: DU-145 prostate 109% | K-562 leukemia 90.5% | MALME-3M melanoma 104% | MDA-MB-231 breast 96.3% | RXF 393 renal 87.4% | SF-268 CNS 102% | SF-295 CNS 100% | SF-539 CNS 94.1% | UACC-257 melanoma 116% | M14 melanoma 102% | HCT-15 colon 98.1% | HT29 colon 100% | SNB-75 CNS 105% | U251 CNS 96.8% | SK-MEL-5 melanoma 96.8% | UACC-62 melanoma 86.3% | LOX IMVI melanoma 87.5% | SK-MEL-28 melanoma 114%

COc1ccc(NC(=O)CSc2nc(C)c(C(C)=O)n2-c2ccc(Cl)cc2)cc1
inactive: DU-145 prostate 116% | K-562 leukemia 109% | MALME-3M melanoma 96% | MDA-MB-231 breast 59.7% | RXF 393 renal 94.5% | SF-268 CNS 102% | SF-295 CNS 93.3% | SF-539 CNS 96.2% | UACC-257 melanoma 101% | M14 melanoma 97% | HCT-15 colon 78.4% | HT29 colon 84.2% | SNB-75 CNS 84.7% | U251 CNS 105% | PC-3 prostate 96.3% | SK-MEL-5 melanoma 93.7% | UACC-62 melanoma 70.2% | LOX IMVI melanoma 91% | SK-MEL-28 melanoma 91.7%

COc1cccc(C(=O)NCCNc2cc(-c3cn(-c4ccccc4)nc3-c3cccc(OC)c3)ccn2)c1
inactive: DU-145 prostate 64% | K-562 leukemia 32.4% | MALME-3M melanoma 81% | MDA-MB-231 breast 62.1% | RXF 393 renal 74.2% | SF-268 CNS 68.9% | SF-295 CNS 58.3% | SF-539 CNS 87.3% | UACC-257 melanoma 46.9% | M14 melanoma 51.3% | HCT-15 colon 41.8% | HT29 colon 22.6% | SNB-75 CNS 74.5% | U251 CNS 48.4% | PC-3 prostate 25.4% | SK-MEL-5 melanoma 39.3% | UACC-62 melanoma 55.1% | LOX IMVI melanoma 62.1% | SK-MEL-28 melanoma 80.2%

COC(=O)[C@]12CC[C@@H](C)[C@H](C)[C@@H]1C1=CC[C@@H]3[C@@]4(C)C(C=O)=C[C@@](C)(COC(C)=O)[C@@H]4[C@H](O)C[C@@]3(C)[C@]1(C)CC2
active: DU-145 prostate -73.1% | K-562 leukemia 4.82% | MALME-3M melanoma -79.2% | MDA-MB-231 breast -39.2% | RXF 393 renal -82% | SF-268 CNS 1.2% | SF-295 CNS -30% | SF-539 CNS -55.4% | UACC-257 melanoma -58.6% | M14 melanoma -43.3% | HCT-15 colon -62.7% | HT29 colon -52.8% | SNB-75 CNS -9.48% | U251 CNS -46.7% | PC-3 prostate 8.44% | SK-MEL-5 melanoma -93.3% | UACC-62 melanoma -46.7% | LOX IMVI melanoma -99.1% | SK-MEL-28 melanoma -52.6%

COC(=O)CCC1=C(C)C2=NC1=CC1=NC(=CC3=NC(=Cc4[nH]c(/c(=C(/C)O)c4C)=C2)C(C(C)=O)=C3C)C(C)=C1CCC(=O)OC
inactive: DU-145 prostate 110% | K-562 leukemia 112% | MALME-3M melanoma 96% | MDA-MB-231 breast 103% | RXF 393 renal 112% | SF-268 CNS 98.9% | SF-295 CNS 104% | SF-539 CNS 97.7% | UACC-257 melanoma 90.3% | M14 melanoma 108% | HCT-15 colon 99.8% | HT29 colon 107% | SNB-75 CNS 90.6% | U251 CNS 98.9% | PC-3 prostate 83.7% | SK-MEL-5 melanoma 103% | UACC-62 melanoma 97.2% | LOX IMVI melanoma 96% | SK-MEL-28 melanoma 115%

O=C(NCCCNc1cc(-c2cn(-c3ccccc3)nc2-c2cccc(O)c2)ccn1)c1ccc(F)cc1
inactive: DU-145 prostate 48.4% | RXF 393 renal 15.9% | SF-268 CNS 31.3% | SF-539 CNS 13.9% | SNB-75 CNS 10.9% | U251 CNS 15.6% | PC-3 prostate 12.6% | LOX IMVI melanoma 21.5%
active: K-562 leukemia 0.281% | MALME-3M melanoma -12.1% | MDA-MB-231 breast -13.6% | SF-295 CNS -4.5% | UACC-257 melanoma -51.7% | M14 melanoma -41.8% | HCT-15 colon -4.32% | HT29 colon 0.339% | SK-MEL-5 melanoma -24.8% | UACC-62 melanoma -1.62% | SK-MEL-28 melanoma -34.8%

COc1cccc(-c2nc3sccn3c2-c2ccnc(NCCNS(=O)(=O)c3ccc(C(F)(F)F)cc3)c2)c1
inactive: DU-145 prostate 49.4% | K-562 leukemia 25.7% | MALME-3M melanoma 42.2% | MDA-MB-231 breast 70.1% | RXF 393 renal 34% | SF-268 CNS 35.8% | SF-295 CNS 27.7% | SF-539 CNS 53.7% | UACC-257 melanoma 39.2% | M14 melanoma 38.4% | HCT-15 colon 33% | HT29 colon 35.7% | SNB-75 CNS 38.1% | U251 CNS 42.1% | SK-MEL-5 melanoma 14.9% | UACC-62 melanoma 38.9% | LOX IMVI melanoma 46.3% | SK-MEL-28 melanoma 57.8%

C[n+]1cccc(CC(=O)NO)c1
inactive: DU-145 prostate 109% | K-562 leukemia 94.4% | MALME-3M melanoma 104% | MDA-MB-231 breast 100% | RXF 393 renal 106% | SF-268 CNS 104% | SF-295 CNS 113% | SF-539 CNS 90.9% | UACC-257 melanoma 67.7% | M14 melanoma 99.2% | HCT-15 colon 112% | HT29 colon 99.7% | SNB-75 CNS 92.6% | U251 CNS 87.6% | PC-3 prostate 95.5% | SK-MEL-5 melanoma 96.4% | UACC-62 melanoma 92.9% | LOX IMVI melanoma 98% | SK-MEL-28 melanoma 113%

COc1ccc(/C=N\NC(=O)c2cc(-c3ccc(Br)cc3)n(-c3ccc(S(N)(=O)=O)cc3)n2)cc1
inactive: DU-145 prostate 58.6% | K-562 leukemia 11.4% | MALME-3M melanoma 47% | MDA-MB-231 breast 70.4% | RXF 393 renal 18.5% | SF-268 CNS 53.1% | SF-295 CNS 11% | SF-539 CNS 18.3% | UACC-257 melanoma 66.2% | M14 melanoma 30.9% | HCT-15 colon 33.3% | HT29 colon 36.7% | U251 CNS 51.3% | PC-3 prostate 51.2% | SK-MEL-5 melanoma 42% | UACC-62 melanoma 32.3% | LOX IMVI melanoma 45.4% | SK-MEL-28 melanoma 47.4%
active: SNB-75 CNS -27.8%

CC1CC(C(C)(C)C)C(=O)C(C(C)(C)C)C1 (configuration not stated)
inactive: DU-145 prostate 112% | K-562 leukemia 102% | MALME-3M melanoma 105% | MDA-MB-231 breast 109% | RXF 393 renal 112% | SF-268 CNS 103% | SF-295 CNS 105% | SF-539 CNS 101% | UACC-257 melanoma 102% | M14 melanoma 118% | HCT-15 colon 97.8% | HT29 colon 93.4% | SNB-75 CNS 105% | PC-3 prostate 108% | SK-MEL-5 melanoma 105% | UACC-62 melanoma 100% | LOX IMVI melanoma 106% | SK-MEL-28 melanoma 116%

COc1cc(Cn2ncc3ccc(NC(=O)c4cc5ccccc5oc4=N)cc32)cc(OC)c1OC
inactive: DU-145 prostate 88.5% | K-562 leukemia 16.3% | MALME-3M melanoma 54% | MDA-MB-231 breast 54.4% | RXF 393 renal 73.3% | SF-268 CNS 85.8% | SF-295 CNS 63.6% | SF-539 CNS 29.5% | UACC-257 melanoma 98.8% | M14 melanoma 29.5% | HCT-15 colon 27.2% | HT29 colon 15.8% | SNB-75 CNS 90.9% | U251 CNS 62.9% | PC-3 prostate 47.1% | SK-MEL-5 melanoma 61.6% | UACC-62 melanoma 55.2% | LOX IMVI melanoma 63.6% | SK-MEL-28 melanoma 51.3%
